# What was measured:
# [1] = biological target: Serine/threonine-protein kinase MRCK alpha (Homo sapiens) (UniProt Q5VT25); settings: at 0.1 µM
# [2] = biological target: Serine/threonine-protein kinase MRCK alpha (Homo sapiens) (UniProt Q5VT25); settings: at 1 µM
# [3] = biological target: Serine/threonine-protein kinase MRCK beta (Homo sapiens) (UniProt Q9Y5S2); settings: at 0.1 µM
# [4] = biological target: Serine/threonine-protein kinase MRCK beta (Homo sapiens) (UniProt Q9Y5S2); settings: at 1 µM
# [5] = biological target: Ribosomal protein S6 kinase alpha-5 (Homo sapiens) (UniProt O75582); settings: at 0.1 µM
# [6] = biological target: Ribosomal protein S6 kinase alpha-5 (Homo sapiens) (UniProt O75582); settings: at 1 µM
# [7] = biological target: Ribosomal protein S6 kinase alpha-4 (Homo sapiens) (UniProt O75676); settings: at 0.1 µM
# [8] = biological target: Ribosomal protein S6 kinase alpha-4 (Homo sapiens) (UniProt O75676); settings: at 1 µM
# [9] = biological target: Ribosomal protein S6 kinase beta-1 (Homo sapiens) (UniProt P23443); settings: at 0.1 µM
# Sequence of Ribosomal protein S6 kinase beta-1 (Homo sapiens) (P23443 whole entry, looked up): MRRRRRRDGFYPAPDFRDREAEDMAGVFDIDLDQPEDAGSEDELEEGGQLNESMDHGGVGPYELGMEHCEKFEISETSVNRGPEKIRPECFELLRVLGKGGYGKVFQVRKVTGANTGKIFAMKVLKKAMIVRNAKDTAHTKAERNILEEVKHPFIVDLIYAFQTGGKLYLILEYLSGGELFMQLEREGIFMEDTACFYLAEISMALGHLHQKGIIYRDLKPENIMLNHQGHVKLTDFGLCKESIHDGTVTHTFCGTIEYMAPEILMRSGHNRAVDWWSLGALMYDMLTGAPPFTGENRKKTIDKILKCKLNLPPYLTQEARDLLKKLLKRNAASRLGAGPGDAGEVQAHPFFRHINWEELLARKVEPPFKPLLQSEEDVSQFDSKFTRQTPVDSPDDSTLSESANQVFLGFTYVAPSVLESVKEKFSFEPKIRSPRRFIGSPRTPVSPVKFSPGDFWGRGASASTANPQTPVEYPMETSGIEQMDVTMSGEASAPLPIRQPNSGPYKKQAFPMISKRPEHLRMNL
# [10] = biological target: Ribosomal protein S6 kinase beta-1 (Homo sapiens) (UniProt P23443); settings: at 1 µM
# [11] = biological target: T1, 3-phosphoinositide-dependent protein kinase 1 (Homo sapiens) (UniProt O15530); settings: at 0.1 µM;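 also: values are mean inhibition of PDK1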
# T1 sequence (whole entry): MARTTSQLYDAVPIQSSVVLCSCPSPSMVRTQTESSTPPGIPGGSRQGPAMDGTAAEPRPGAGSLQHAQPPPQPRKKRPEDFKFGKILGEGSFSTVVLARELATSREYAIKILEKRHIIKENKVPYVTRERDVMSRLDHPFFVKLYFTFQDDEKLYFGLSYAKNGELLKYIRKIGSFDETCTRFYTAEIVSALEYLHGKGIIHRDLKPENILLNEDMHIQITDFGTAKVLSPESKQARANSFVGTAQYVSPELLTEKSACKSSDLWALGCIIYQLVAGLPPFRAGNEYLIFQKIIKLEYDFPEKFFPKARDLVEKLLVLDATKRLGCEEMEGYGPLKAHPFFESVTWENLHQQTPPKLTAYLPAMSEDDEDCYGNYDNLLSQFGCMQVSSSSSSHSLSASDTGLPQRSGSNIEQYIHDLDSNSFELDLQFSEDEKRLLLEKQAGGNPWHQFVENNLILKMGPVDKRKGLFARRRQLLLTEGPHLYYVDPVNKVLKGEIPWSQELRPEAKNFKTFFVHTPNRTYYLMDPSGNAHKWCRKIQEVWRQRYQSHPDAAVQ
# [12] = biological target: cAMP-dependent protein kinase catalytic subunit alpha (Homo sapiens) (UniProt P17612); settings: at 0.1 µM
# [13] = biological target: cAMP-dependent protein kinase catalytic subunit alpha (Homo sapiens) (UniProt P17612); settings: at 1 µM
# [14] = biological target: Protein kinase C alpha type (Homo sapiens) (UniProt P17252); settings: at 0.1 µM
# [15] = biological target: Protein kinase C alpha type (Homo sapiens) (UniProt P17252); settings: at 1 µM
# [16] = biological target: Protein kinase C beta type (Homo sapiens) (UniProt P05771); settings: at 0.1 µM
# Sequence of Protein kinase C beta type (Homo sapiens) (P05771 2-671 limits assumed): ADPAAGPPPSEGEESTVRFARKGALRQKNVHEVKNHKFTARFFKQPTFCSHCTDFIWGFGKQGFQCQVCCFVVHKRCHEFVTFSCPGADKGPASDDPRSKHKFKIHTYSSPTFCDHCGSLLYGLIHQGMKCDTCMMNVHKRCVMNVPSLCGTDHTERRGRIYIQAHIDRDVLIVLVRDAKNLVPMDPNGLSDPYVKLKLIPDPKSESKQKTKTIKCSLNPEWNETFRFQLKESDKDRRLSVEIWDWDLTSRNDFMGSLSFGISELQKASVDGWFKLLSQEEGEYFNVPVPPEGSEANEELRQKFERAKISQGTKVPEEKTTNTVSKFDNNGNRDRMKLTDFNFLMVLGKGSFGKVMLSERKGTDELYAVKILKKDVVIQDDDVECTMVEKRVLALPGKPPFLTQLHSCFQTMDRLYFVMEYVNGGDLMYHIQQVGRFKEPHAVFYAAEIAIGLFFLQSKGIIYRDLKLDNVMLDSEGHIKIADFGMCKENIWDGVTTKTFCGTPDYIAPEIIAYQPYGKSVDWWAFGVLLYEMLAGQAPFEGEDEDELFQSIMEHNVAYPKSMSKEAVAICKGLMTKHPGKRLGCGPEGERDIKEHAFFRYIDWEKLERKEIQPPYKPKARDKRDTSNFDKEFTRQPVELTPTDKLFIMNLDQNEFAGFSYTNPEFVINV
# [17] = biological target: Protein kinase C beta type (Homo sapiens) (UniProt P05771); settings: at 1 µM
# [18] = biological target: Protein kinase C eta type (Homo sapiens) (UniProt P24723); settings: at 0.1 µM
# [19] = biological target: Protein kinase C eta type (Homo sapiens) (UniProt P24723); settings: at 1 µM
# [20] = biological target: Protein kinase C gamma type (Homo sapiens) (UniProt P05129); settings: at 0.1 µM;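 also: values are mean percent inhibition of PKC gamma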
# Sequence of Serine/threonine-protein kinase MRCK beta (Homo sapiens) (Q9Y5S2 whole entry): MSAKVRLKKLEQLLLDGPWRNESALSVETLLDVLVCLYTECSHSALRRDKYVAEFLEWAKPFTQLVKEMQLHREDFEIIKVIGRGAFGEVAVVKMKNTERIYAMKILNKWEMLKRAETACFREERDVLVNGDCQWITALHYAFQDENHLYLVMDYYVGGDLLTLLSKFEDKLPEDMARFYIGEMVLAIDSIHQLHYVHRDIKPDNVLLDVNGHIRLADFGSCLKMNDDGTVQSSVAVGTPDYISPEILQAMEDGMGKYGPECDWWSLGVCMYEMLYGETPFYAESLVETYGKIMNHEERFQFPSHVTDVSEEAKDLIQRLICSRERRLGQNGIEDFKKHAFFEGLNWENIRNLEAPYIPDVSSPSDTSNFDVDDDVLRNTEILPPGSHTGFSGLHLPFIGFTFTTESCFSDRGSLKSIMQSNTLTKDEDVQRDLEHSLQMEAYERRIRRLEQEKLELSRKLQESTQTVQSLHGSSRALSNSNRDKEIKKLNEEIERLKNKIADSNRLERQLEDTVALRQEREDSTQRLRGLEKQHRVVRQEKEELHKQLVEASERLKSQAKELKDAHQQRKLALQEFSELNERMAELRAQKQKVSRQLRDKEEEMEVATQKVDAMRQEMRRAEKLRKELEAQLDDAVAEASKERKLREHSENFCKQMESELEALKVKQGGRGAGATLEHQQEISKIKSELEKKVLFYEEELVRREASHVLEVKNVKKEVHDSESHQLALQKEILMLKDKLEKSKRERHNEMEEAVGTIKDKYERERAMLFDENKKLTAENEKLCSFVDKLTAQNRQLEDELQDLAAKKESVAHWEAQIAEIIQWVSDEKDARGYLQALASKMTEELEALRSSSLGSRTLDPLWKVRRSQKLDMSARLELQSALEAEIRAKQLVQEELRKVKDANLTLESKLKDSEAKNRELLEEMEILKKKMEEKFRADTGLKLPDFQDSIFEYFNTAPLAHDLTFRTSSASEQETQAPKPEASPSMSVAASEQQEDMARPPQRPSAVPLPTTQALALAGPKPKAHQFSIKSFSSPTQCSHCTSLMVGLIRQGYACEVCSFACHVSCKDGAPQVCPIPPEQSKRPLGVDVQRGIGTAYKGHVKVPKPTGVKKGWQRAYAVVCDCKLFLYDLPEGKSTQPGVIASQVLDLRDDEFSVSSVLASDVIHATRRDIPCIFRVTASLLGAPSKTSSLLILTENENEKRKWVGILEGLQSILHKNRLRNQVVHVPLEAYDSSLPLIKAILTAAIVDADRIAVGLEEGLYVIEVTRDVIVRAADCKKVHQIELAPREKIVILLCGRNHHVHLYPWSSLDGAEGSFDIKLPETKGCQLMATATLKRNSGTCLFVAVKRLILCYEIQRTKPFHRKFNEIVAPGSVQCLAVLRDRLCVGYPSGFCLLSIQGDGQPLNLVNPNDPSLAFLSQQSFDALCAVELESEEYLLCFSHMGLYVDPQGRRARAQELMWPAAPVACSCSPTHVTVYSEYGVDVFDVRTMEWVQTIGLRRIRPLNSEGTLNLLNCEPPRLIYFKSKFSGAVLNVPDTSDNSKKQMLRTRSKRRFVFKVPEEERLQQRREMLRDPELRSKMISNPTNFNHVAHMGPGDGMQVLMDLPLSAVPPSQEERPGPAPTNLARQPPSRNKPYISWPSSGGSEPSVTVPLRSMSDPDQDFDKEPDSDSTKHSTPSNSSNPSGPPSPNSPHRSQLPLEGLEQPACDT
# Sequence of Serine/threonine-protein kinase MRCK alpha (Homo sapiens) (Q5VT25 whole entry): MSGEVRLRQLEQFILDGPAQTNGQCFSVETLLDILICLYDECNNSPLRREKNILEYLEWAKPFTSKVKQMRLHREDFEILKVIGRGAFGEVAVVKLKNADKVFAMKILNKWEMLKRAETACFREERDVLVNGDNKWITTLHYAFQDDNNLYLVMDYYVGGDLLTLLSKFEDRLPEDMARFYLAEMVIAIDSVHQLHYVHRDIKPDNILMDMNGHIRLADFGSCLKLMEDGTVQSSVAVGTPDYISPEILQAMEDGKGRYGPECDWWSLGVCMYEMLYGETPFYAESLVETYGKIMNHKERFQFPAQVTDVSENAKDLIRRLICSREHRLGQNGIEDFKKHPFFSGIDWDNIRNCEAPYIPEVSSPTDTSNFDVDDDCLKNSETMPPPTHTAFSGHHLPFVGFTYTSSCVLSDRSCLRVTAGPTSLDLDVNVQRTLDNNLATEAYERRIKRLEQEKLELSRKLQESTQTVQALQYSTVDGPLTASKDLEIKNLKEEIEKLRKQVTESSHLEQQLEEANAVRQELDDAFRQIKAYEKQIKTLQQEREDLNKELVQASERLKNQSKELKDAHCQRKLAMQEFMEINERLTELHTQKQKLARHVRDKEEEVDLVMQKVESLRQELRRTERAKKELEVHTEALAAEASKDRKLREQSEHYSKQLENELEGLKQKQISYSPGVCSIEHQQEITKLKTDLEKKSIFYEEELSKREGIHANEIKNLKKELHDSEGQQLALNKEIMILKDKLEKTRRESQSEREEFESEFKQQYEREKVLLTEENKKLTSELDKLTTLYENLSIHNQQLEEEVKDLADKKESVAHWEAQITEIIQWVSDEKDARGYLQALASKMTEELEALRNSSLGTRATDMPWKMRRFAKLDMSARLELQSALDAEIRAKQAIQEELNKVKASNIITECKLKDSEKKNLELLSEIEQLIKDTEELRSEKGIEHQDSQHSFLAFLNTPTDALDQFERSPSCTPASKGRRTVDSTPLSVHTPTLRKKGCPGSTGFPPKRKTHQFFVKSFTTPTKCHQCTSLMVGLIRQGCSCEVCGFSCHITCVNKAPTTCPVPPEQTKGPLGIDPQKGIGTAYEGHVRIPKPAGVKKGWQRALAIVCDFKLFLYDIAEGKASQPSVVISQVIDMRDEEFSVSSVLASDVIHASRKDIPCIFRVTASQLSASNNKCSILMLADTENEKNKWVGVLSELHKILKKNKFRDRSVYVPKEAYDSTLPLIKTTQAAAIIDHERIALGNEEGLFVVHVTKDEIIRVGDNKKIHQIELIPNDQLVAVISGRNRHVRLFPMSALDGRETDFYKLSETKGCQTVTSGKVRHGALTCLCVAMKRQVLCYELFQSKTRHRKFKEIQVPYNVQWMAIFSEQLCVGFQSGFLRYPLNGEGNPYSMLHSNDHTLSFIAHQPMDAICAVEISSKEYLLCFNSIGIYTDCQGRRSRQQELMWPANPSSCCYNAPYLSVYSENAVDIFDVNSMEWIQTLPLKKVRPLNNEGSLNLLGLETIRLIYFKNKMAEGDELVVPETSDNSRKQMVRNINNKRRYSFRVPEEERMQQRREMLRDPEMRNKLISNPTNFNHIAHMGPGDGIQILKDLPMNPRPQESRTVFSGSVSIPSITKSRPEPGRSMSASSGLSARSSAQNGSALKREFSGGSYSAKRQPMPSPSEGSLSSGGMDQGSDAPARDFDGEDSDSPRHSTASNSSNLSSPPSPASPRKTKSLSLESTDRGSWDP
SMILES,inhibition [1] [%],inhibition [2] [%],inhibition [3] [%],inhibition [4] [%],inhibition [5] [%],inhibition [6] [%],inhibition [7] [%],inhibition [8] [%],inhibition [9] [%],inhibition [10] [%],inhibition [11] [%],inhibition [12] [%],inhibition [13] [%],inhibition [14] [%],inhibition [15] [%],inhibition [16] [%],inhibition [17] [%],inhibition [18] [%],inhibition [19] [%],inhibition [20] [%]
c1ccc(Cc2nc3ccc(Nc4ncnc5ccccc45)cc3[nH]2)cc1,-0.57,-0.25,-0.96,-0.17,2.76,4.26,0.49,2.83,0.76,2.79,0.78,1.15,2.76,1.22,4.52,1.26,1.59,2.55,2.75,1.69
C[C@@H](Oc1cc(-n2cnc3ccc(OC[C@@H](O)CO)cc32)sc1C(N)=O)c1ccccc1Cl,-0.35,4.31,1.02,3.59,-1.23,-0.54,0.35,1.7,0.75,1.5,0.22,-0.26,-0.61,-0.25,3.02,-0.38,1.7,0.53,0.23,-1.57
COc1cc2ncn(-c3cc(OCc4ccccc4S(C)(=O)=O)c(C#N)s3)c2cc1OC,1.12,5.41,1.99,4.7,8.16,11,3.93,10,3.14,5.33,5.59,2.29,3.77,1.33,2.72,2.71,5.16,0.91,-1.63,1.77
COC(=O)Nc1nc2cc(Oc3ccc(NC(=O)Nc4cccc(Br)c4)cc3)ccc2[nH]1,0.43,0.85,1.24,-0.22,2.67,1.7,2.29,2.39,2,3.21,3.36,1.25,1.19,1.04,1.61,-0.97,2.4,-0.37,4.28,-0.79
Oc1cccc(-c2nc(-c3ccccc3)[nH]c2-c2ccncc2)c1,-0.93,2.63,-0.32,0.92,3.05,4.64,1.9,3.89,1.55,6.44,4.03,2.46,6.88,0.69,3.01,2.07,8.23,2.41,9.76,2.86
CCCN1CCCC(c2ccc(Nc3nc(Nc4cc(F)ccc4C(N)=O)c4cc[nH]c4n3)c(OC)c2)C1 (stereo not given),1.76,17.9,1.55,13,4.88,5.31,1.64,7.01,1.93,4.24,2.08,2.2,2.23,2.24,15.9,-0.31,3.2,1.86,1.44,5.05
NC(=O)c1sc(-n2cnc3ccccc32)cc1OCc1ccccc1Br,1.73,4.94,-1.16,0.28,8.61,10,2.12,4.72,1.52,4.06,1.27,1.4,4.48,1.58,2.92,-0.55,0.73,5.09,2.7,1.38
CC(C)c1ccc(Nc2nccc(-c3cnn4ncccc34)n2)cc1,-1.68,-0.92,-1.18,-0.74,0.84,1.36,1.31,2.98,0.78,1.58,2.46,1.64,1.72,0.38,6.9,0.55,1.57,1.03,3.89,1.93
COC(=O)c1ccc2c(c1)C(=Cc1cc(Br)c(O)c(Br)c1)C(=O)N2,5.51,5.34,-0.51,-0.15,7.14,12.2,2.52,6.18,1.57,3.47,-0.14,1.68,0.85,0.87,2.31,-0.23,-0.51,2.26,3.91,1.07
NS(=O)(=O)c1ccc(NC=C2C(=O)Nc3ccc4ncsc4c32)cc1,3.96,20.5,5.03,15.4,11,23.1,28.8,63.9,5.33,25.6,30.1,2.64,11.8,1.14,8.8,0.12,2.75,6.21,4.18,3.84
c1ccc(Nc2ncc(-c3ccccc3)o2)cc1,1.05,2.6,-0.11,0.28,3.68,3.58,2.52,3.34,3.16,5,4.59,2.19,3.41,1.37,2.47,-0.26,-0.49,2.48,5.31,2.57
C[C@@H](Oc1cc(-n2cnc3ccc(OCC4CCN(C)CC4)cc32)sc1C(N)=O)c1ccccc1C(F)(F)F,0.6,5.18,0.07,0.75,-2.08,-0.6,0,2.52,0.24,5.55,0.45,-0.41,1.15,0.1,9.63,0.2,5.91,-5.73,5.16,3.29
COc1cccc(-n2ncc3c(N/N=C/c4ccc(S(C)(=O)=O)cc4)ncnc32)c1,-0.29,-0.45,0.04,0.16,-1.19,-0.55,1.78,2.04,1.23,5.85,2.37,-3.29,-0.93,-3.07,-0.59,2.22,7.27,1.23,2.85,1.86

# Reference: ChEMBL document CHEMBL1961873, “Compounds: GSK PKIS; Assays: Nanosyn kinase panel” (2012)
